Only a selection was taken, and hits are over-represented in it overall.
NS1 inh: inhibitors of influenza NS1 protein function; Potency, µM (highest dose often 46.1 µM), for inactives: top-dose activity, positive = more growth; actives 0.4% (n = 270,000); calls by dose curve; note: potency is the fitted concentration of half-maximal effect; actives are rising curves; nearly all actives have a fitted effect of over 50% in size
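In this qHTS, NS1 from influenza A is expressed in budding yeast, where it slows growth. Cells are switched from glucose to 2% galactose medium (pH 6.0, -URA), treated with compound, and growth recovery is read at OD600.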
LmPK inh: inhibitors of Leishmania mexicana pyruvate kinase; actives 0.37% (n = 290,000); Potency, µM (doses to about 57.5 µM), inactives show at the highest dose activity change, negative = inhibition, usual class: inhibitors; Q27686; purified LmPK, Kinase-Glo ATP luminescence, 1 h; note: potency is the fitted concentration of half-maximal effect; % is set by controls: 0 for no effect and ±100 for the full control effect
Target sequence (Q27686 whole entry, looked up): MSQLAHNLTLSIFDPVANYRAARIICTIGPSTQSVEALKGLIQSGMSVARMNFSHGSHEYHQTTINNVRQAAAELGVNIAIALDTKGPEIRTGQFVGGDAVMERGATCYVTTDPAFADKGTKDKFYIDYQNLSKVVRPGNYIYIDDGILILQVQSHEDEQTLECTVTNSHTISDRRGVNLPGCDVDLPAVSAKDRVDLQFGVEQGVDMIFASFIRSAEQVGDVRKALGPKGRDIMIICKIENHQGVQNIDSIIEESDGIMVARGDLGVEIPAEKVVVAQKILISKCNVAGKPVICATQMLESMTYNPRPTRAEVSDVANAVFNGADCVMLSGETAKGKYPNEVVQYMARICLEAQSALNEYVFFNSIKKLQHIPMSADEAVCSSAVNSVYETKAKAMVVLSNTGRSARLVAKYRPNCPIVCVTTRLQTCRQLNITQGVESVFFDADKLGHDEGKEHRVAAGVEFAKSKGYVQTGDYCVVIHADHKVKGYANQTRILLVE
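Purified LmPK (0.1 nM) converted ADP (0.1 mM) to ATP with PEP (0.5 mM) in imidazole buffer pH 7.2 with KCl and MgCl2, 1 h at room temperature. ATP was read by Kinase-Glo luminescence; data normalized to uninhibited and no-enzyme controls.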
Tb PYK inh: inhibitors of Trypanosoma brucei pyruvate kinase | Q57TT1 | TbPYK enzyme, Kinase-Glo Plus ATP luminescence, 45 min | Potency, µM (series often up to 76.8 µM), for the others: at the top dose activity, negative = inhibition, usual class: inhibitors | actives 0.12% (n = 410,000) | AID 624173; note: potency is the fitted concentration of half-maximal effect; % is set by controls: 0 for no effect and ±100 for the full control effect; nearly all actives have a fitted effect of over 50% in size
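Quantitative HTS: titrated library compounds versus trypanosomal pyruvate kinase in TEA buffer (pH 7.2) containing KCl, MgCl2, BSA and Tween-20. Reactions were initiated with ADP, 130 uM final. Kinase-Glo Plus luminescence was read after 45 min at RT.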
SARS PLpro yeast: SARS-CoV PLP inhibition in yeast | S. cerevisiae expressing SARS-CoV PLpro, growth rescue | Potency, µM (series often up to 32.9 µM), inactives show at the top dose activity, positive = growth rescue, actives largely listed as activators | actives 0.19% (n = 330,000); calls by dose curve; note: potency is the fitted concentration of half-maximal effect; 0% is about no effect; nearly all actives have a fitted effect of over 55% in size
Shiga toxin inh: inhibitors of Shiga toxin in Vero cells. Vero cells, Shiga toxin protein synthesis inhibition reporter. inhibition, % at 38.7 µM. actives 9.2% (n = 290,000). AID 2315; in the data active = inhibition mostly above about 28%, no sharp cut-off; inactive = mostly below about 43%; note: 0% is about no effect
Cycloheximide cs: counter-screen for Shiga toxin inhibitors: cycloheximide protein synthesis inhibition; cell reporter, cycloheximide protein synthesis inhibition counterscreen; max response, %; actives 12% (n = 300,000); AID 2314; in the data active = max response mostly above about 13%, no sharp cut-off; inactive = mostly below about 14%; note: read at 38.3 µM for the half of the compounds with a filed dose; 0% is about no effect
* = called active by the depositor; i = inactive; ? = inconclusive; . = not tested or not shown; [ ] = remark or other dose. Unless noted, calls come from the whole dose curve; as a rule, active = well fitted curve in the direction sought with a large enough effect; inconclusive = small, poorly fitted or top-dose-only effect, or another doubt; inactive = no such curve, though single readings can be large; an effect the other way counts as inactive or inconclusive.

SMILES	NS1 inh	LmPK inh	Tb PYK inh	SARS PLpro yeast	Shiga toxin inh	Cycloheximide cs
Cc1cc2nc(-c3ccc(SCC(=O)N4CCN(C(=O)c5ccco5)CC4)nc3)[nH]c2cc1C	?	-26%	-17%	-7%	26*	20*
CCC(=O)Nc1ccccc1-c1nc2ccccc2n(C(C)C(=O)Nc2ccc(OC)cc2)c1=O (centres undefined)	.	.	4%	.	.	.
COc1ccc(/C=C2\SC(=S)N(CCC(=O)NCCCN3CCOCC3)C2=O)cc1	-6%	3%	-8%	-1%	28	13*
C/C(=N\OCc1ccccc1C#N)c1cc2ccccc2o1	-11%	0%	-3%	-9%	71*	36*
CCN1CCN(Cc2nnc(-c3ccccc3)o2)CC1	-1%	5%	-1%	-1%	-5	-2
Cc1[nH]c2ccccc2c1N=Nc1ccccc1F	.	3%	-1%	-23%	53*	24*
CC(=NNC(=S)Nc1ccccc1Cl)c1ccccn1	.	.	-9%	.	.	.
Cc1cc(N2CCCC2)ccc1NC(=O)COc1cccc(C(F)(F)F)c1	9%	1%	7%	0%	1	1
Cc1[nH]c2ccc(C(=O)N3CCCC3)cc2c1C	-1%	5%	-10%	2%	23	30*
CC1(C)CCCN(Cc2c(O)ccc3c(=O)c(-c4nc5ccccc5s4)c(N)oc23)C1	-10%	0%	-3%	-1%	77*	33*
CC(C)c1ccc(NC(=O)C2CC3CCC2C3)cc1 (centres undefined)	-24%	-1%	-5%	-13%	86*	53*
CCOC(=O)c1cccc(NS(=O)(=O)c2cc3c(cc2C)NC(=O)CO3)c1	.	.	-6%	.	.	.
Cc1ccc(NC(=O)Cn2c(-c3cncs3)nc3ccccc32)c(Br)c1	.	.	0%	.	.	.
O=C(Cc1c(F)cccc1Cl)NNC(=S)Nc1ccc(S(=O)(=O)Nc2ncccn2)cc1	4%	0%	-2%	0%	-4	-3
Cc1ccccc1C(=O)NC(=S)Nc1cccc(NC(=O)C(C)C)c1	6%	2%	-1%	0%	42	27*
C=CCOc1cccc(CNc2cccc(C(=O)O)c2)c1	-3%	-1%	-4%	5%	104*	29*
COc1ccccc1NNC(=O)c1cc(C(C)(C)C)nn1Cc1ccccc1	-1%	6%	-2%	0%	61*	30*
Oc1ccc(/C=C/c2ccc3cccc(O)c3n2)cc1Br	-83%	2%	3%	-10%	68*	50*
O=C(CCCNS(=O)(=O)c1cccs1)N1CCN(c2ccc(F)cc2)CC1	-12%	2%	-1%	-5%	-7	1
CC1=NS(=O)(=O)NC(C)(C)C1	.	.	5%	.	.	.
CC1CCCN(c2nc(N(C)c3ccccc3)nc(N)c2[N+](=O)[O-])C1 (centres undefined)	-8%	5%	-6%	-1%	36	20*
CCc1ccc(-c2cn3c(n2)SCC3)cc1	2%	-15%	1%	-2%	68*	47*
c1ccc(CSc2nnc3ccc(-c4ccco4)nn23)nc1	.	3%	-11%	3%	67*	34*
COc1ccc(N2C(=O)C(Cl)=C(Nc3ccc(OC)cc3OC)C2=O)cc1	.	2%	3%	-1%	31	44*
COc1cccc(C(c2nnnn2Cc2ccco2)N2CCN(c3cccc(C)c3C)CC2)c1OC (centres undefined)	13%	6%	?	-8%	58*	17
SMILES	NS1 inh	LmPK inh	Tb PYK inh	SARS PLpro yeast	Shiga toxin inh	Cycloheximide cs
COc1ccc(-c2nc(SCC(=O)NCc3nc4ccccc4n3C)n3[nH]c(=O)cc3n2)cc1	.	.	0%	.	.	.
COC(=O)c1sc(Nc2ccccc2)nc1C	-87%	-2%	-7%	?	104*	35*
CCOC(=O)CN1C(=O)c2cccnc2Oc2ccccc21	.	.	0%	.	.	.
COc1ccc(OC(=O)c2cnn(-c3ccccc3)c2C)cc1	-160%	1%	-10%	-21%	133*	45*
Nc1ccc2nn(-c3ccc(F)cc3)nc2c1	?	-9%	-11%	1%	95*	58*
Cc1nn(C)cc1C(=O)Nc1ccc2c(c1)OCCO2	7%	-2%	-23%	-1%	71*	43*
CC(C)(C)c1csc(NC(=O)c2cccnc2Cl)n1	.	.	0%	.	.	.
O=C(Nc1ccc(NC(=O)C2CCCCC2)nc1)c1cccs1	-2%	0%	-4%	0%	65*	35*
Cc1ccc(S(=O)(=O)Nc2c(O)ccc3ccccc23)cc1	.	.	-14%	.	.	.
Cc1[nH]c2ccccc2c1/C=N/NC(=O)c1ccccc1	2%	-10%	0%	-1%	51*	42*
Cc1ccnc(NC(=O)CSc2nnc3c(n2)[nH]c2ccccc23)c1	1%	-4%	.	0%	47*	33*
CCOC(=O)c1[nH]c2ccc(OC)cc2c1NC(C)=O	4%	-3%	-14%	11%	-19	-5
CC1CCCC(C)N1C(=O)c1cc(-c2ccc3c(c2)OCO3)on1 (centres undefined)	-2%	-5%	29%	-3%	78*	54*
CSc1ccc(CNC(=O)C2CCN(c3nnc(-n4cccc4CNc4ccc(C)cc4)s3)CC2)cc1	.	.	2%	.	.	.
N#CCc1nc(CSc2nc3ccccc3o2)cs1	-15%	3%	-8%	-5%	70*	25
Cc1ccc(S(=O)(=O)N2CCN(c3nc(-c4ccc(F)cc4)nc4cc(Cl)ccc34)CC2)cc1	.	.	.	.	-5	2
CS(=O)(=O)c1ccc(C(=O)OCc2nnc(-c3ccccc3)o2)cc1[N+](=O)[O-]	-36%	2%	5%	-5%	21	25*
COc1ccc(OCCn2c(=O)sc3ccccc32)cc1	-11%	1%	0%	-2%	81*	25*
CCN(CC)S(=O)(=O)c1ccc(OC)c(NC(=O)c2ccc3c(c2)OCO3)c1	.	4%	3%	-1%	20	5
CC(=O)Nc1ccc(NC(=O)c2sc(-c3ccccc3)nc2C)cc1	-1%	6%	-4%	0%	15	21
CCN1CCN(c2ncnc3c2cnn3-c2ccccc2)CC1	-1%	4%	0%	-6%	43	21
CCCCN1CC(N2CCN(Cc3ccccc3)CC2)CS1(=O)=O (centres undefined)	.	.	-6%	.	.	.
Cc1cccc(C(=O)NNC(=O)c2ccccc2[N+](=O)[O-])c1	17%	-2%	-12%	5%	-8	-4
COc1ccc(CN(C)Cc2c(O)ccc3ccccc23)cc1	-4%	9%	2%	-1%	3	9
O=C(N/N=C\c1ccc(Sc2ccccn2)o1)c1cccc(F)c1	-11%	1%	-11%	-7%	62	18*
